Drawing on PubChem BioAssay (Tox21), this text covers Potency, outcome and max activation for eight molecules.

“And” between values parts separate entries of the source, which are not always exact repeats. Equal entries are not always repeated. A number with no mark means an inactive call. Records with an inconclusive call do not appear. The source made the active and inactive calls. Unless noted, the call rests on the fitted dose curve; in most records, active means well fitted curve in the direction sought with a large enough effect in the repeat runs; inconclusive means weak or mixed curves; inactive means no such curve, though single readings can be large; an effect the other way counts as inactive or inconclusive.

The nature of assay [1]: qHTS assay to identify small molecule agonists of the estrogen receptor alpha (ER-alpha) signaling pathway in the presence of an antagonist - cell viability counter screen (AID 1259386).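 Further: cells exposed to compounds for 22 h at 37 °C before the viability read; nearly all actives have a fitted effect of over 30% in size.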 Further: potency means the concentration at half of the fitted maximal effect. The procedure, abridged:
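Viability counter screen using VM7Luc4E2 (full-length ER-alpha, four ERE-luciferase). The cells were treated with compounds alongside ICI-182,780 10.0nM for 22hr, and live-cell protease fluorescence was quantified with CellTiter-Fluor.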

Assay [2] has as its target Progesterone receptor (Homo sapiens) (UniProt P06401). Kind of assay: qHTS assay to identify small molecule agonists of the progesterone receptor (PR) signaling pathway (AID 1346784; calls by dose curve; further: nearly all actives have a fitted effect of over 30% in size). The procedure, abridged: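 Compounds were tested for PR agonism in HEK 293T cells bearing a beta-lactamase gene under UAS control. Treatment lasted 16 hr at 37C; signal came from fluorescence of a FRET substrate.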

Assay [3] can be described thus: qHTS assay to identify small molecule agonists of the TGF-beta/Smad signaling pathway - cell viability counter screen (AID 1346829). Further: nearly all actives have a fitted effect of over 45% in size. Further: potency means the concentration at half of the fitted maximal effect. The gist of the method: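 SBE-bla HEK 293T cells plated overnight, compound exposure 5 hr at 37 C. Viability read in the same wells by CellTiter-Glo luminescence after 30 min at room temperature, following the beta-lactamase read.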

A short description of assay [4]: qHTS assay to identify small molecule agonists of the TGF-beta/Smad signaling pathway (AID 1346859; active means well fitted activation curve with a large enough effect in the signal ratio in the repeat runs, not every such curve was filed as active; the % refers to the signal ratio; further: series mostly up to about 77 µM). The procedure, abridged: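 Each well held 4,000 SBE-bla HEK 293T cells incubated overnight before compound addition; 5 hr later the cleavable FRET substrate went on for 2 hr at room temperature, and fluorescence was read at two emissions.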
Assay [5] addresses Thyrotropin-releasing hormone receptor (Homo sapiens) (UniProt P34981). In words: qHTS assay to identify small molecule antagonists of the thyrotropin-releasing hormone receptor (TRHR) signaling pathway (AID 1346877; active means well fitted inhibition curve with a large enough effect in the repeat runs, not every such curve was filed as active; further: series mostly up to about 51 µM). The procedure, abridged:
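Following an 18 h incubation at 37 °C and a 2 h calcium dye load, TRHR-HEK293 cells were exposed to compound (5 min, room temperature) and challenged with TRH, 1 nM final.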

Assay [6] has the same target. In words: qHTS assay to identify small molecule agonists of the thyrotropin-releasing hormone receptor (TRHR) signaling pathway (AID 1346891; calls by dose curve; further: series mostly up to about 58 µM). The procedure, abridged: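 Screening of agonists relied on calcium signalling in HEK293 cells expressing human TRHR: dye loading 2 h at 37 °C preceded compound addition and a 3-min fluorescence time course.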
Assay [7] can be described thus: Human pregnane X receptor (PXR) small molecule agonists, qHTS cell viability counter screen (AID 1346977). Further: nearly all actives have a fitted effect of over 50% in size. Further: potency means the concentration at half of the fitted maximal effect. The procedure, abridged:
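Tox21 qHTS format; PXR-Luc HepG2, 2,000/well, charcoal-stripped FBS 5%. Cpd exposure 24hr. Read: CellTiter-Fluor fluorescence, multiplexed with luciferase.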

The nature of assay [8]: Caspase-3/7 induction in HepG2 cells by small molecules, qHTS assay (AID 1346978). Further: nearly all actives have a fitted effect of over 15% in size. Further: potency means the concentration at half of the fitted maximal effect. The procedure, abridged: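 Wild-type HepG2 cells, 2,000/well, settled 5 hr at 37 C and 5% CO2, then compound-treated for 17 hr; caspase-3/7 activity read by luminescent Caspase-Glo 3/7 after 30 min at room temperature.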
A short description of assay [9]: Caspase-3/7 induction in CHO-K1 cells by small molecules, qHTS cell viability counter screen (AID 1346979). Further: nearly all actives have a fitted effect of over 35% in size. Further: potency means the concentration at half of the fitted maximal effect. The gist of the method:
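CellTiter-Fluor viability check, qHTS format: wild-type CHO-K1, 16hr compound treatment, 1hr reagent incubation, fluorescence read.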

Assay [10] in a line: Caspase-3/7 induction in CHO-K1 cells by small molecules, qHTS assay (AID 1346980). Further: nearly all actives have a fitted effect of over 15% in size. The gist of the method: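 Wild-type CHO-K1 cells exposed to compounds for 17hr at 37 C, 5% CO2. Caspase-3/7 activity then measured by Caspase-Glo 3/7 luminescence after 30min at room temperature.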
Assay [11] can be described thus: Caspase-3/7 induction in HepG2 cells by small molecules, qHTS cell viability counter screen (AID 1346981). Further: nearly all actives have a fitted effect of over 30% in size. Further: potency means the concentration at half of the fitted maximal effect. The gist of the method: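 Viability determined by CellTiter-Fluor fluorescence in HepG2 wells also used for the luminescent Caspase-Glo 3/7 read. Compounds were present for 16 hr at 37 C, 5% CO2 before reagent addition.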
In assay [12] the target is Nuclear receptor subfamily 1 group I member 2 (Homo sapiens) (UniProt O75469). In words: Human pregnane X receptor (PXR) small molecule agonists, qHTS assay (AID 1346982). Further: nearly all actives have a fitted effect of over 35% in size. Further: potency means the concentration at half of the fitted maximal effect. The procedure, abridged: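 Compound-induced hPXR transactivation of a CYP3A4 luciferase reporter was scored in HepG2 PXR-Luc cells over 24 hr at 37 C, 5% CO2, by luminescence.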
Nuclear receptor subfamily 1 group I member 2 (Homo sapiens), sequence (O75469 whole entry, looked up): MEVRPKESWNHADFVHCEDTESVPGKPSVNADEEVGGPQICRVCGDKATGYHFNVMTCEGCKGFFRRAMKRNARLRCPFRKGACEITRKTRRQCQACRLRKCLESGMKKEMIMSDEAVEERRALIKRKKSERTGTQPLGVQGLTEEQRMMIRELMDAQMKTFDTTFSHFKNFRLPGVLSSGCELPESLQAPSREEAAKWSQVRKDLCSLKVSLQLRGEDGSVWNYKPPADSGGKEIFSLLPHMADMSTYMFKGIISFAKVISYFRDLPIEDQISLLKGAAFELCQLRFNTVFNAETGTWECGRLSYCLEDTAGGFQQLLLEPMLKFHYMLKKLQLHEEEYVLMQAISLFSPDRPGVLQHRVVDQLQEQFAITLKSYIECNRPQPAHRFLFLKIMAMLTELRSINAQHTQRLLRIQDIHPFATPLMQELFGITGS
Assay [13] addresses Cytochrome P450 2D6 (Homo sapiens) (UniProt P10635). In words: Cytochrome P450 Family 2 Subfamily D Member 6 (CYP2D6) small molecule antagonists: luciferase reporter qHTS assay (AID 1671196). Further: series mostly up to about 120 µM; nearly all actives have a fitted effect of over 50% in size. The procedure, abridged:
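Each well received CYP2D6 with its proluciferin substrate and chemical, sat 10 min, then got NADPH regeneration solution for 1 h at room temperature. Luminescence in RLU served as the activity measure.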

The nature of assay [14]: qHTS assay to identify small molecule antagonists of the progesterone receptor (PR) signaling pathway - cell viability counter screen (AID 1346798). Further: nearly all actives have a fitted effect of over 50% in size. Further: potency means the concentration at half of the fitted maximal effect. The gist of the method: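 Following a 4 hr attachment, PR-UAS-bla HEK293T cells in charcoal-stripped FBS medium were exposed to compounds with R5020 for 16 hr; CellTiter-Glo was added and luminescence read after 30 min at room temperature.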

The nature of assay [15]: qHTS assay to identify small molecule agonists of the progesterone receptor (PR) signaling pathway - cell viability counter screen (AID 1346799; calls by dose curve; further: nearly all actives have a fitted effect of over 45% in size; further: potency means the concentration at half of the fitted maximal effect). The gist of the method: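 Here, 3,000 PR-UAS-bla HEK293T cells per well were treated with compounds for 16 hr after a 6 hr preincubation at 37C and 5% CO2; cell viability is the CellTiter-Glo luminescence signal.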
Assay [16] in a line: qHTS assay to identify small molecule antagonists of the TGF-beta/Smad signaling pathway - cell viability counter screen (AID 1346824). Further: nearly all actives have a fitted effect of over 50% in size. Further: potency means the concentration at half of the fitted maximal effect. The gist of the method: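 SBE-bla HEK 293T cells, incubated overnight, then compound plus 0.25 ng/mL TGF-beta1 (stock added) for 5 hr at 37 C. Viability was read in the same wells by CellTiter-Glo luminescence after 30 min at room temperature.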

The target of assay [17] is Progesterone receptor (Homo sapiens) (UniProt P06401). In words: qHTS assay to identify small molecule antagonists of the progesterone receptor (PR) signaling pathway (AID 1346795; active means well fitted inhibition curve with a large enough effect in the signal ratio in the repeat runs, not every such curve was filed as active; the % refers to the signal ratio; further: potency means the concentration at half of the fitted maximal effect). The gist of the method: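 In HEK293T cells bearing the PR-UAS-bla reporter, compound effects on promegestone-driven (1 nM) beta-lactamase expression are assessed after 16 hr using a fluorescent FRET substrate incubated 2 hr at room temperature.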
Progesterone receptor (Homo sapiens), sequence (P06401 whole entry, looked up): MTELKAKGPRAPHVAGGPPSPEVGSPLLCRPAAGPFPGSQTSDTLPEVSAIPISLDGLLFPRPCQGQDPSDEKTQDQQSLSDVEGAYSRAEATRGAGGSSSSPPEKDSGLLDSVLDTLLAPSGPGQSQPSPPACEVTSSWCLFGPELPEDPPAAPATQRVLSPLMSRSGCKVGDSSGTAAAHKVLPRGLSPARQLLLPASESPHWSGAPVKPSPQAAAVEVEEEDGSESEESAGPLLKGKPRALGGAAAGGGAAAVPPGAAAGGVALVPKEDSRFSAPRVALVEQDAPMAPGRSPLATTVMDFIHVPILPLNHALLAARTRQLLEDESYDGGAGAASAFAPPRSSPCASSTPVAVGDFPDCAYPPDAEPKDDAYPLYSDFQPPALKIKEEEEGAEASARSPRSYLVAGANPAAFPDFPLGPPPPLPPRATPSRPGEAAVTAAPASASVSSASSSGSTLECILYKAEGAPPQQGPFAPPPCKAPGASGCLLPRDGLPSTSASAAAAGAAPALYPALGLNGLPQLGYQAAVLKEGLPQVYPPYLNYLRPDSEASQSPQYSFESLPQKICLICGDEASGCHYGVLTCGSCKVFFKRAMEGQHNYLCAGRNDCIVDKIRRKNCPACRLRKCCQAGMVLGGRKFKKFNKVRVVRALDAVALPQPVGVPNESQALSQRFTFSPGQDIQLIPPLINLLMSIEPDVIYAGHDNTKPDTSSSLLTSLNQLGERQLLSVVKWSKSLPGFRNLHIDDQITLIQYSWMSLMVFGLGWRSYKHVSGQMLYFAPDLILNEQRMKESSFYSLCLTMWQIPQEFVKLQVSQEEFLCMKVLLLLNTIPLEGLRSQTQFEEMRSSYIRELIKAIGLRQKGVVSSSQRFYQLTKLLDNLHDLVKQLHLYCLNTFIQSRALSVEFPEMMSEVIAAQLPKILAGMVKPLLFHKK

Assay [18] deals with Nuclear receptor subfamily 1 group I member 2 (Homo sapiens) (UniProt O75469). In words: CYP3A4 induction through human pregnane X receptor (PXR) by small molecules, qHTS assay (AID 1346984). Further: nearly all actives have a fitted effect of over 40% in size. The gist of the method: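 Readings come from a luciferase reporter: DPX-2 cells, which are HepG2 cotransfected with PXR and a CYP3A4-promoter construct, were exposed to test compounds for 24 h at 37C before One-Glo detection.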

For assay [19] the target is unchanged. In words: Human pregnane X receptor (PXR) activation by small molecules, qHTS assay (AID 1346985). Further: nearly all actives have a fitted effect of over 40% in size. The gist of the method:
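DPX-2 cells (HepG2 co-transfected with a PXR response element and a CYP3A4-promoter luciferase construct) were seeded at 2,000 per well, rested 5 hr at 37C, then exposed to DMSO-dissolved compounds for 24 hr. Activation was read as luciferase luminescence.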

Assay [20] addresses Nuclear receptor subfamily 1 group I member 2 (Rattus norvegicus) (UniProt Q9R1A7). In words: Rat pregnane X receptor (rPXR) activation by small molecules, qHTS assay (AID 1346983). Further: nearly all actives have a fitted effect of over 20% in size. Particulars: rPXR luciferase reporter cells, One-Glo luminescence, 24 h; hits give high values. The gist of the method:
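Cell-based rPXR activation assay: rPXR cells, 2,000 per well, rested 5hr at 37 C, then exposed to compounds in DMSO for 24 hr at 37 C. Luciferase activity read by One-Glo luminescence after 30 min at room temperature.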
On the % scale 0 is the no-effect control and ±100 the full control effect.

Cytochrome P450 2D6 (Homo sapiens), sequence (P10635 whole entry, looked up): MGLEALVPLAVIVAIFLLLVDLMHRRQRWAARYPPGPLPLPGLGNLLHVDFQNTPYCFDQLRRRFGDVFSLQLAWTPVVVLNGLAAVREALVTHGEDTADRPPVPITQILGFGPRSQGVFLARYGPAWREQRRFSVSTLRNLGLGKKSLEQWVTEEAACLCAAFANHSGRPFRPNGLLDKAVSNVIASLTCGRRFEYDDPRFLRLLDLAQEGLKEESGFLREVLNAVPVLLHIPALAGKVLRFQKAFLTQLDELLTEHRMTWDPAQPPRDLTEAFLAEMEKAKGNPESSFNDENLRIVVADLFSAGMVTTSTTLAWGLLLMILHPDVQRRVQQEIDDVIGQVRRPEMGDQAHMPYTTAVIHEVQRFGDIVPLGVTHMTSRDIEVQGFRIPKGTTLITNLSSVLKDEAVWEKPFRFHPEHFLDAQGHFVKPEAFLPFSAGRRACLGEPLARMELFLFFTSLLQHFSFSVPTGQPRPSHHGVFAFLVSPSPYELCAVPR
Thyrotropin-releasing hormone receptor (Homo sapiens), sequence (P34981 whole entry, looked up): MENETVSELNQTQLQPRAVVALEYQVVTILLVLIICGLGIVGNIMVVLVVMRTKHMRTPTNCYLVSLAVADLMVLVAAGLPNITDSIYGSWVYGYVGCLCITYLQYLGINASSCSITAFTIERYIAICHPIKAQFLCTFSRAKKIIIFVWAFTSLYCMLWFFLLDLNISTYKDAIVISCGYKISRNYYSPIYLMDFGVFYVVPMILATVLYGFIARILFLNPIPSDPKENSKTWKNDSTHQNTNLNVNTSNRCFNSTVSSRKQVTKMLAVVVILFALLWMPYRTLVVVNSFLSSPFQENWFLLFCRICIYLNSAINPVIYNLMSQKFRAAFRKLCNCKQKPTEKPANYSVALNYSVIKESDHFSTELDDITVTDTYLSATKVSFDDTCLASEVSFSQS
Nuclear receptor subfamily 1 group I member 2 (Rattus norvegicus), sequence (Q9R1A7 whole entry, looked up): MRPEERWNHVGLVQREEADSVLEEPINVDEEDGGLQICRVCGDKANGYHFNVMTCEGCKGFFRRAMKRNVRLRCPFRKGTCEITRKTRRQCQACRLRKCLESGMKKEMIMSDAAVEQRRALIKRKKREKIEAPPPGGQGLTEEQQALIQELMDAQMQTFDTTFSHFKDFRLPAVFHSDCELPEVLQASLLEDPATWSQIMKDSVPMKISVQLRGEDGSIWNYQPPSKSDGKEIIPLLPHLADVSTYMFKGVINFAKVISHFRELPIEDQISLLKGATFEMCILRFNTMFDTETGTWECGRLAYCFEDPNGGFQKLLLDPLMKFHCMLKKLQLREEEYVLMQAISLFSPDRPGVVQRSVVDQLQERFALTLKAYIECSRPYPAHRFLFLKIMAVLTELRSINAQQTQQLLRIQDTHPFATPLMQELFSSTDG

Take `C=C(C)C(=O)OCCCCCCCCCC`: the Potency result in assay [1], in [2], in assay [3], in assay [4], in assay [5] and in assay [8] was “inactive” each time. The Potency result in [10] and in [13] was “inactive” each time. Moreover, the call in [6] was inactive. Also, the Potency is 48.9 µM (active) in assay [7], 54.9 µM (active) in assay [9], 61.6 µM (active) in assay [11] and 30.9 µM (active) in assay [12].
Turning to `COc1ccc2c(c1)c(CC(=O)OC/C=C(\C)CC/C=C(\C)CCC=C(C)C)c(C)n2C(=O)c1ccc(Cl)cc1`, the Potency result in [1], in assay [14], in assay [15], in assay [16], in assay [3] and in [4] was “inactive” throughout. The Potency result in assay [5], in [7], in [8], in assay [9] and in assay [10] was “inactive” in each case. The outcome in [6] was inactive.
On to `CN(C)c1ccc(C(=C2C=CC(=[N+](C)C)C=C2)c2ccc(N(C)C)cc2)cc1`, for which the Potency in assay [1] is 8.59 µM (active) and 15.4 µM (active) and 5.96 µM (active); in assay [17], 19.3 µM (active); in [14], 24.2 µM (active) and 30.6 µM (active) and 21.1 µM (active); in [16], 19.4 µM (active) and 43.6 µM (active) and 19 µM (active); in [3] it was 19.4 µM (active) and 49 µM (active) and 23.9 µM (active); in assay [7] it was 3.84 µM (active) and 2.73 µM (active) and 6.68 µM (active). The Potency in assay [8] is 19.2 µM (active) and 27.3 µM (active) and 26.6 µM (active); in assay [9] it was 1.71 µM (active) and 686 nM (active) and 2.37 µM (active); in assay [11] it was 17.1 µM (active) and 9.69 µM (active) and 8.41 µM (active); in assay [12], 2.42 µM (active). For the same molecule, in [6], the molecule was called inactive. Besides, the Potency entry in [18] and in assay [19] was “inactive” in each case.
As to `C[Si](Cl)(c1ccccc1)c1ccccc1`, the Potency entry in assay [1], in assay [14], in assay [16], in assay [3], in assay [4] and in [7] was “inactive” in each case. Besides, the Potency entry in [9], in assay [10] and in assay [11] was “inactive” throughout. For the same molecule, the Potency in assay [17] was 29.9 µM (active); in assay [12] it was 59.6 µM (active).
With `CCCCCCCCCCCCOCCOCCOCCOCCOCCOCCOCCOCCOCCO`, the Potency in assay [1] is 23.7 µM (active); in assay [17] it was 23.7 µM (active); in assay [7], 11.9 µM (active); in assay [9], 11.9 µM (active); in [11], 29.8 µM (active); in assay [12] it was 7.5 µM (active). Moreover, the Potency entry in [3], in [4], in assay [5], in [10], in assay [18] and in assay [19] was “inactive” in each case. Also, the Potency entry in assay [13] was “inactive”. Moreover, the molecule was classed as inactive in [6]. The max activation in [20] is -18.4%.
Take `OCCN1CCN(CCCN2c3ccccc3Sc3ccc(C(F)(F)F)cc32)CC1`: the Potency entry in assay [1], in assay [2], in assay [16], in assay [3], in assay [4] and in [5] was “inactive” each time. For the same molecule, in assay [12], the Potency result was “inactive”. Moreover, the values for the Potency in assay [15], in [7] and in assay [9] were 10.6 µM (active), 33.5 µM (active) and 29.8 µM (active), respectively. The molecule was classed as inactive in assay [6].
Take `CC1(C)CCC[C@]2(C)[C@H]3CC(=O)O[C@]3(C)CC[C@@H]12`: the Potency entry in assay [1], in assay [2], in [15], in assay [16], in assay [3] and in [5] was “inactive” throughout. Moreover, the Potency entry in assay [7], in [8], in assay [9], in assay [10] and in assay [11] was “inactive” each time. Further, in [6], the molecule was called inactive. Moreover, the Potency in assay [12] is 30.6 µM (active).
As to `CC(C(=O)O)c1ccc2c(c1)[nH]c1ccc(Cl)cc12` (configuration not stated), the Potency result in assay [1], in assay [17], in [14], in assay [3], in [5] and in assay [7] was “inactive” in each case. In addition, the Potency result in [8], in assay [11], in assay [12], in assay [18], in [19] and in assay [13] was “inactive” in each case. Moreover, the result in assay [6] was inactive. Moreover, the max activation in [20] is -1.86%.
